Experimental data from ChEMBL document CHEMBL2218924, “A broad activity screen in support of a chemogenomic map for kinase signalling research and drug discovery” (Biochem J, 2013).

These compounds were tested against RAC-gamma serine/threonine-protein kinase (Homo sapiens) (UniProt Q9Y243). Conditions: at 10 µM.
Chain of RAC-gamma serine/threonine-protein kinase (Homo sapiens) (Q9Y243 whole entry): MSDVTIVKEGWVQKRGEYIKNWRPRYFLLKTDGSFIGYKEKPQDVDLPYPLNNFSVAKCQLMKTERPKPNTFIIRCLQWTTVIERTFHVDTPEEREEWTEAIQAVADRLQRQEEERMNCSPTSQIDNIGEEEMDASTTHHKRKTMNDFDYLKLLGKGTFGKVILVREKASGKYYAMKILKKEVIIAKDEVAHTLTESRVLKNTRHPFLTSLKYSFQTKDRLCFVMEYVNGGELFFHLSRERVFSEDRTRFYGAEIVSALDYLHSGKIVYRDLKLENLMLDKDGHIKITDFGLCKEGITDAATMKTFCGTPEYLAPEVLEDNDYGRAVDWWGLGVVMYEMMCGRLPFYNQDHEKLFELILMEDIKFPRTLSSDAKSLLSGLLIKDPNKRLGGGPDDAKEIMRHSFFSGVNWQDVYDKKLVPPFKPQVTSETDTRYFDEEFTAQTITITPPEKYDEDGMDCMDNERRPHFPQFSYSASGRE

| Structure (SMILES) | residual activity |
| --- | --- |
| N#C/C(=C1/Nc2ccccc2S1)c1ccnc(NCCc2cccnc2)n1 | 16% |
| O=c1c(-c2ccc(F)cc2)c(-c2ccncc2)[nH]n1-c1ccc(Cl)cc1 | 65% |
| O=S(=O)(NCCNC/C=C/c1ccc(Br)cc1)c1cccc2cnccc12 | 4% |
| CC(C)c1nn(-c2c(Cl)cccc2Cl)c2nc(Cc3ccc(OCCO)cc3)[nH]c(=O)c12 | 89% |
| O=c1cc(N2CCNCC2)oc2c(-c3ccccc3)cccc12 | 85% |
| O=c1cc(N2CCOCC2)oc2c1ccc1ccccc12 | 102% |
| O=C(Nc1nc2ccccc2n1CCN1CCOCC1)c1cccc([N+](=O)[O-])c1 | 84% |
| N#Cc1c(NC(=O)c2cccc3ccccc23)sc2c1CCCC2 | 81% |
| Nc1n[nH]c2nc3ccccc3nc12 | 93% |
| O=C(NC(NC(=S)Nc1ccc(F)c([N+](=O)[O-])c1)C(Cl)(Cl)Cl)C(c1ccccc1)c1ccccc1 (stereo not drawn) | 69% |
| O=C1C(Cl)=C(N2C(=O)CCC2=O)C(=O)c2ccccc21 | 87% |
| O=S(=O)(c1cccc2cnccc12)N1CCCNCC1 | 55% |
| O=C1NC(=O)C(c2cn(CCCO)c3ncccc23)=C1c1cnccn1 | 89% |
| CN([C@@H](Cc1ccc(OS(=O)(=O)c2cccc3cnccc23)cc1)C(=O)N1CCN(c2ccccc2)CC1)S(=O)(=O)c1cccc2cnccc12 | 60% |
| NC(=O)c1ccc(-c2nc(-c3ccc4c(c3)OCCO4)c(-c3ccccn3)[nH]2)cc1 | 94% |
| O=C1NC(=O)C(c2cn(CCCn3ccnc3)c3ccccc23)=C1Nc1ccccc1 | 15% |

Each compound was assayed against Protein kinase C alpha type (Homo sapiens) (UniProt P17252). Conditions: at 1 µM.

| Structure (SMILES) | residual activity |
| --- | --- |
| CCCCc1c(-c2ccc(O)cc2)[nH]c2nccnc12 | 97% |
| COc1ccc(CNC(=O)Nc2ncc([N+](=O)[O-])s2)cc1 | 102% |
| O=C1Cc2c([nH]c3ccc(Br)cc23)-c2ccccc2N1 | 90% |
| CC(C)c1nn(-c2c(Cl)cccc2Cl)c2nc(Cc3ccc(OCCO)cc3)[nH]c(=O)c12 | 105% |
| Cc1cc(C)c(/C=C2\C(=O)Nc3ccccc32)[nH]1 | 100% |
| O=c1cc(N2CCOCC2)oc2c1ccc1ccccc12 | 102% |
| O=C(Nc1nc2ccccc2n1CCN1CCOCC1)c1cccc([N+](=O)[O-])c1 | 104% |
| COc1ccc(Cl)cc1NC(=O)Nc1cc(C)nc2ccccc12 | 98% |
| Nc1nc(Nc2ccc(S(N)(=O)=O)cc2)nn1C(=O)c1c(F)cccc1F | 63% |
| CC(C)[C@H](CO)Nc1nc(Nc2cc(N)cc(Cl)c2)c2ncn(C(C)C)c2n1 | 83% |
| NC(=O)c1ccc(-c2nc(-c3ccc4c(c3)OCCO4)c(-c3ccccn3)[nH]2)cc1 | 90% |
| O=C1NC(=O)C(c2cn(CCCn3ccnc3)c3ccccc23)=C1Nc1ccccc1 | 6% |
